In the library only some 2.7% were active in any assay of this set; here they are far more common.
TMEM16A act = mouse TMEM16A channel activation, primary screen | B-score at 10 µM | AID 623877 | actives 0.3% (n = 340,000) | HEK293 TMEM16A/YFP-H148Q/I152L, iodide quench fluorescence; stronger effect = lower value | Q8BHY3;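 active = fluorescence-ratio B-score plate-corrected deviation score at least 3 library SD below zero, with starting fluorescence score within 5 deviations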;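 note: channel opened by trigger with iodide after compound preincubation; score built on the fluorescence ratio of max minus min over baseline; more negative score means more quench and so TMEM16A activation or potentiation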
FID counter = fluorescent intercalator displacement, NS3 helicase counter-screen | inhibition, % at 7.9 µM | actives 0.17% (n = 290,000) | DNA fluorescent intercalator displacement, fluorescence | AID 1845; in the data active = inhibition above about 37%;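 note: 0% = vehicle and 100% = reference compound; higher means more ethidium bromide displaced from hairpin DNA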
PP1 counter = counter-screen for PP5 inhibitors: inhibitors of human PP1-alpha; purified PP1alpha, OMFP fluorescence; inhibition, % at 6.7 µM; actives 0.9% (n = 320,000); AID 2235;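 active = inhibition above the mean inhibition of all tested compounds plus 3 SD, computed separately for each screening campaign, cut at about 15% in these data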
Target sequence (P62136 whole entry, looked up): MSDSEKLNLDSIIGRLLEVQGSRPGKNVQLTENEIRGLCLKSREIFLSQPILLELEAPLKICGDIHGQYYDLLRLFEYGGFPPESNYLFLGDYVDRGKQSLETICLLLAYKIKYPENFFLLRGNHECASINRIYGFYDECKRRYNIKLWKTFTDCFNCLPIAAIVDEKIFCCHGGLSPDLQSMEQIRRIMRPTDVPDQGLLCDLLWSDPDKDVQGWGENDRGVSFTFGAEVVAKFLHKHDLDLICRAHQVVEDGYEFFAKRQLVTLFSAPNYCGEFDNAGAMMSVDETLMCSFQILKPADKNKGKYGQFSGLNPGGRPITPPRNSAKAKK
PREPL inhibitor = human PREPL enzyme inhibition | inhibition, % at 5.96 µM | Q4J6C6 | recombinant PREPL, fluorescence polarization activity-based probe | actives 0.68% (n = 320,000); in the data active = inhibition above about 43%;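 note: 0% = enzyme with DMSO and 100% = wells lacking enzyme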
ANO1 block = inhibitors of mouse TMEM16A calcium-activated chloride channel; normalized B-score (activity score, 25-100; higher = stronger inhibition) at 10 µM; AID 588511; Q8BHY3; HEK293 TMEM16A/YFP iodide influx fluorescence, ionomycin; actives 1.2% (n = 310,000);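 active = ratio plate-corrected score three or more library SD toward inhibition, starting fluorescence score within five deviations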;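 note: score derived from kinetic fluorescence span divided by baseline fluorescence per well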
PP5 inh = blocks human protein phosphatase 5 activity. P53041. purified PP5c, OMFP substrate fluorescence. inhibition, % at 6.7 µM. actives 0.18% (n = 320,000);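 active = inhibition above the campaign's mean inhibition across all tested compounds plus 3 SD, cut at about 9.5% in these data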;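 note: 0% = DMSO only and 100% = 100 µM cantharidin control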
Numbers without * were called inactive; i = inactive; x = no result given.

SMILES	TMEM16A act	FID counter	PP1 counter	PREPL inhibitor	ANO1 block	PP5 inh
O=C(c1ccc(CSc2nc3ccncc3[nH]2)cc1)N1CCN(c2cccc(Cl)c2)CC1	i	-0.8	2.4	-16.2	100*	4.1
CCCCn1c(N)c(N(CCOC)C(=O)CSCc2ccc(C)cc2)c(=O)[nH]c1=O	i	x	-3.4	5.7	i	-0.2
C=CCNc1nc(C(=O)OCC)nc2ccccc12	i	-0.9	0.1	7.0	100*	0.8
O=C(Nc1ccc(Br)c(C(F)(F)F)c1)c1ccc(C(F)(F)F)cc1	-13.2*	3.6	4.6	-4.5	i	3.3
N#C/C(=C(/O)CCl)c1nc2c(s1)CCc1ccccc1-2	i	4.2	-1.3	10.1	25*	-0.9
CCOC(=O)N1CCN(S(=O)(=O)c2ccc(C(=O)Nc3sc4c(c3C(N)=O)CC(C)(C)NC4(C)C)cc2)CC1	i	40.6*	0.7	14.8	i	-0.2
Oc1ccc(CCNc2c3ccccc3nc3ccccc23)cc1O	i	39.4*	0.7	10.6	i	0.5
CSc1nnc(N2C(=O)C(O)=C(C(=O)c3ccco3)C2c2ccccc2F)s1 (stereo unspecified)	-4.76*	-16.1	0.7	14.4	i	2.4
CSc1cccc(NC(=O)/C=C/c2cccc(Cl)c2)c1	i	-4.0	3.3	18.2	100*	2.1
COc1ccc(OCCCCc2c(C)n[nH]c2C)cc1	i	x	-7.8	5.6	25*	2.7
Cc1cc(N2C(=O)C(O)=C(C(=O)c3ccco3)C2c2cccc(O)c2)no1 (stereo unspecified)	i	6.7	-4.2	-2.3	i	-1.9
Nc1nonc1-n1nnc(C(=O)N/N=C/c2cc(Br)ccc2O)c1CNc1ccccc1	i	15.5	17.0*	24.4	i	2.5
Cc1nn(-c2ccccc2)c(C)c1/C=N/NC(=O)CSc1nnc(SCc2ccc(Cl)cc2)s1	i	-6.2	16.8*	-18.8	i	3.0
N=c1n(CCN2CCCCC2)c2ccccc2n1CC(O)c1cccc(Br)c1 (stereo unspecified)	i	24.9	-5.1	41.0	i	-0.9
O=C(Nc1nc(-c2ccco2)c(-c2ccco2)s1)C1CC(=O)N(c2ccc3c(c2)OCCO3)C1 (stereo unspecified)	-6.24*	-13.0	13.4	7.5	i	0.5
C=CCN(c1ccccc1)S(=O)(=O)c1cccc(C(=O)Nc2cccc(C)n2)c1	i	x	2.6	-7.8	i	1.8
CC(OC(=O)C1CC1C)C(=O)Nc1ncc(Cl)cc1Cl (stereo unspecified)	i	x	-2.7	-3.1	i	1.5
Cc1ccc(C(=O)CSc2nc(-c3ccccc3)ccc2C#N)cc1	i	-6.1	-1.6	11.3	i	1.1
CN(C)C(CNC(=O)c1coc2ccccc2c1=O)c1ccccc1 (stereo unspecified)	i	-3.6	1.3	-7.9	i	-4.8
CCOc1ccc(N=C2SC(C(=O)Nc3ccccc3C#N)C(N)=C2C(=O)Nc2ccc(Cl)cc2)cc1 (stereo unspecified)	i	2.3	19.3*	-3.4	i	3.9
CCOc1ccc2c(c1)s/c(=N\S(=O)(=O)c1ccc(OC)cc1)n2C(F)F	i	-4.1	3.5	-9.0	25*	3.2
CC1(C)OC2OC(C3COC(=O)O3)C(OC(=O)c3ccccc3)C2O1 (stereo unspecified)	i	x	x	x	x	x
CC1(C)C2CCC1(CS(=O)(=O)NCc1ccc(Cl)cc1Cl)C(=O)C2 (stereo unspecified)	i	-36.1	-0.2	16.3	i	4.0
O=C(CSCc1c(Cl)cccc1Cl)NN=C1CCCC1	-28.9*	-3.2	-1.0	-68.3	i	0.9
CN(C)c1ccc(P(=O)(OCc2ccccc2)C(O)c2ccc(Br)cc2)cc1 (stereo unspecified)	i	-21.1	-5.2	40.2	i	0.8
SMILES	TMEM16A act	FID counter	PP1 counter	PREPL inhibitor	ANO1 block	PP5 inh
O=[N+]([O-])c1ccc(O)c(CN2CCCCCC2)c1	i	2.8	3.3	2.1	i	2.8
Cc1ccc(C2=NC(=O)/C(=C/c3cc(O)c(O)c(Br)c3)S2)cc1	-6*	-6.1	x	x	x	x
COCCN1C(=O)/C(=C/c2ccc(OCc3ccc(C(=O)O)cc3)c(OC)c2)SC1=Nc1ccccc1	i	-27.7	-0.2	-4.4	100*	5.9
COC(=O)c1sc2ccccc2c1NC(=O)c1ccc(S(=O)(=O)N2CCCC(C)C2)cc1 (stereo unspecified)	i	0.5	-0.8	3.5	i	1.2
COc1ccc(C(=O)NNC(=O)c2cccc(S(=O)(=O)N3CCOCC3)c2)cc1	i	x	x	4.0	x	x
COC(=O)Nc1ccc2c(c1)N(C(=O)CCN1CCN3CCCC3C1)c1ccccc1S2 (stereo unspecified)	i	38.6*	-2.3	8.1	i	3.9
O=C(c1cc2sccc2n1Cc1ccc(F)cc1)N1CCN(c2nc3ccccc3s2)CC1	i	-18.5	17.3*	-8.1	i	2.8
COc1ccc(N=c2scc(-c3ccc(OC)cc3)n2CCO)cc1	i	-2.9	2.1	26.7	i	5.6
Cc1cc(NC(=O)NC(=O)c2ccccc2NC(=O)C(C)N)ccc1Oc1ncc(Br)cn1 (stereo unspecified)	i	x	x	x	x	x
CCN(Cc1ccccc1)S(=O)(=O)c1ccc(C(=O)N(CCCN(C)C)c2nc3cc(C)cc(C)c3s2)cc1	i	x	15.8*	10.6	i	3.6
O=C(CCc1nc(-c2ccccc2F)no1)Nc1ccc(Oc2ccccc2)cc1	i	-4.8	0.1	-14.2	100*	4.0
CCCN=C1N(CC)C[C@@H]2[C@@H]3C(=O)N(Cc4ccccc4)C(=O)[C@@H]3[C@](Cc3ccccc3)(C(=O)OC)N12	i	x	x	x	x	x
Cn1cc(C(c2ccccc2OCC(=O)O)c2cn(C)c3ccccc23)c2ccccc21	i	-14.5	8.0	3.0	25*	3.8
O=C(CNS(=O)(=O)c1ccccc1)Nc1cccc([N+](=O)[O-])c1	i	3.9	-2.4	-5.7	i	-0.6
O=c1ccnc(Nc2ccc([N+](=O)[O-])cc2)[nH]1	i	x	-2.1	3.6	i	-0.8
CC(=O)NCCc1c(C)n(Cc2ccccc2)c2ccccc12	i	-23.6	-5.9	13.9	i	2.0
O=[N+]([O-])c1cccc(C2NCC(c3ccccc3Cl)c3c2[nH]c2ccccc32)c1 (stereo unspecified)	i	24.6	9.6	10.9	i	-0.3
O=C(CCc1ccc(S(=O)(=O)N2CCOCC2)cc1)Nc1nc(COc2ccccc2)cs1	i	-5.5	2.0	2.9	25*	1.8
CC(O)[C@H]1CNCCN1CCc1cccc(F)c1 (stereo partly specified)	-15.4*	x	-0.4	12.9	i	-1.1

Screening results (PubChem BioAssay)
